Shown are actives, neighbours in structure and some others; about 3% of the full set was active somewhere.
LmPK inh: blocks Leishmania mexicana pyruvate kinase activity; Q27686; purified LmPK, Kinase-Glo ATP luminescence, 1 h; actives 0.37% (n = 290,000); Potency, µM (highest dose often 57.5 µM), for the others: top-dose activity change, negative = inhibition, actives largely listed as inhibitors
Target sequence (Q27686 whole entry, looked up): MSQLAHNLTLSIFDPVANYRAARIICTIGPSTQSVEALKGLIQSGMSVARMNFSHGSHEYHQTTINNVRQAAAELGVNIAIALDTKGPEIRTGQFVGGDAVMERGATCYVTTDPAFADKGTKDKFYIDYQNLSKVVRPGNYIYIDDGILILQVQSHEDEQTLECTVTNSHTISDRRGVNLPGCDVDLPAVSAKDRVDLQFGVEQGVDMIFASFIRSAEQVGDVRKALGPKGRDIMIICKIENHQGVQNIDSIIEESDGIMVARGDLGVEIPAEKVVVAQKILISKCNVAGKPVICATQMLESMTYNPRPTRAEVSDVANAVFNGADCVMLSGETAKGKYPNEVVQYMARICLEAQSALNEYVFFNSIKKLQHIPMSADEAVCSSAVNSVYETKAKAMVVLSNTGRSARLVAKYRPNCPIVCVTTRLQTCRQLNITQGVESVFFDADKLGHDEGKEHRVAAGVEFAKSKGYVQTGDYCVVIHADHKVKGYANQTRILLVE
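Purified LmPK (0.1 nM) converted ADP (0.1 mM) to ATP with PEP (0.5 mM) in imidazole buffer pH 7.2 with KCl and MgCl2, 1 h at room temperature. ATP was read by Kinase-Glo luminescence; data normalized to uninhibited and no-enzyme controls.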
TbPYK inhibitor: blocks Trypanosoma brucei pyruvate kinase; Q57TT1; TbPYK enzyme, Kinase-Glo Plus ATP luminescence, 45 min; Potency, µM (titrated, usually from 76.8 µM), without a hit: at the highest dose activity, negative = inhibition, actives largely listed as inhibitors; actives 0.12% (n = 410,000); further: nearly all actives have a fitted effect of over 50% in size
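Activity of T. brucei pyruvate kinase was followed by Kinase-Glo Plus luminescence after the enzyme reacted 45 min at room temperature with 130 uM ADP (final) and substrate. Test compounds were added before ADP at multiple concentrations.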
Sm TGR inh: blocks Schistosoma mansoni thioredoxin glutathione reductase. purified TGR, DTNB reduction, TNB absorbance 405 nm. Potency, µM (top dose mostly 114 µM), for inactives: at the top dose activity change, negative = inhibition, usual class: inhibitors. Q962Y6. actives 3% (n = 360,000); further: nearly all actives have a fitted effect of over 60% in size
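First, TGR (20 nM dispensed) and NADPH were mixed with compound. Second, a 15 min room-temperature incubation followed. Third, further NADPH and then DTNB were added to start the reaction. Finally, TNB absorbance was monitored kinetically.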
RE007 growth inh: less growth of the S. pombe RE007 Vpr strain; S. pombe RE007 Vpr strain, BacTiter-Glo ATP luminescence, 24 h; Potency, µM (top dose mostly 92.2 µM), without a hit: at the highest dose activity change, negative = less growth, most hits filed as inhibitors; actives 0.21% (n = 360,000); active means well fitted falling curve with a large enough effect; inconclusive means small, poorly fitted or top-dose-only effect; inactive means no such curve, though single readings can be large or run the other way; further: nearly all actives have a fitted effect of over 50% in size
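Fission yeast strain RE007, carrying one chromosomally integrated HIV-1 vpr copy, was seeded at OD 0.01 in PMG+AL medium with 23 nL pinned compound. After 24 h at 30 °C and 99% humidity, viability was read by BacTiter-Glo luminescence.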
The depositor's hits bear a star; [ ] = remark or other dose. Unless noted, the call rests on the fitted dose curve; in most records, active means well fitted curve in the direction sought with a large enough effect; inconclusive means small, poorly fitted or top-dose-only effect, or another doubt; inactive means no such curve, though single readings can be large; an effect the other way counts as inactive or inconclusive. On the % scale 0 is the no-effect control and ±100 the full control effect; potency means the concentration at half of the fitted maximal effect.

Screening CC(=O)Nc1ccc2c(=O)n(-c3ccccc3)sc2c1 returned TbPYK inhibitor 7.08µM* and RE007 growth inh 12.2%.
Cc1ccc(C(C)C)c(OCCN)c1 was read as LmPK inh -0.2%, TbPYK inhibitor 0.8%, Sm TGR inh 8.8% and RE007 growth inh 11.1%.
`CCN(CC)C(=O)COC(=O)c1cc(-c2ccco2)nc2ccccc12` gave LmPK inh -6.1%, TbPYK inhibitor -16.3%, Sm TGR inh 1.78µM* and RE007 growth inh 0.3%.
`COc1ccc(CNC(=O)CCCN2C(=O)CSc3c2c(C)nn3-c2ccccc2)c(OC)c1` gave TbPYK inhibitor 1.8% and Sm TGR inh 5.7%.
Screening Cc1ccc2oc(C(=O)Nc3sc4c(c3C(=O)NCc3ccccc3)CCCC4)cc(=O)c2c1 returned TbPYK inhibitor 2.0% and Sm TGR inh 0.6%.
For O=C(CSc1nnc(-c2ccc(O)cc2)n1Cc1ccco1)c1ccccc1 the results were LmPK inh 13.6%, TbPYK inhibitor -14.2%, Sm TGR inh 44.7µM* and RE007 growth inh 3.4%.
For CCOc1ccc(Nc2nc(N)c(C(=O)c3ccccc3Cl)s2)cc1 the results were TbPYK inhibitor -0.8% and Sm TGR inh -1.8%.
Screening CC(C)CCNC(=O)C(c1ccc(O)cc1)N(Cc1cccs1)C(=O)C1COc2ccccc2O1 (configuration not stated) returned LmPK inh 2.9%, TbPYK inhibitor 10.3%, Sm TGR inh -2.8% and RE007 growth inh 3.4%.
Cc1ccc(CNC(=O)CS(=O)(=O)Cc2nc(-c3ccccc3F)oc2C)cc1 was read as LmPK inh 4.0%, TbPYK inhibitor 7.4%, Sm TGR inh -42.5% and RE007 growth inh 15.0%.
For O=C(NCc1ccccc1)C(=O)NCC(c1ccco1)S(=O)(=O)c1cccs1 (configuration not stated) the results were TbPYK inhibitor -4.5% and Sm TGR inh inconclusive.
For Cc1ccc(NC(=O)Cn2c(=O)n(CCCCC(=O)NCc3ccc4c(c3)OCO4)c(=O)c3ccccc32)cc1 the results were TbPYK inhibitor -5.3% and Sm TGR inh 1.2%.
`CCOC(=O)c1c(-c2ccc(C)cc2)csc1NC(=O)c1cc2ccccc2oc1=O` gave LmPK inh -10.4%, TbPYK inhibitor -6.5%, Sm TGR inh 14.1µM* and RE007 growth inh 7.3%.
Screening NS(=O)(=O)c1ccc(-c2ccc(C=C3C(=O)NC(=O)NC3=O)o2)cc1 returned LmPK inh -14.3%, TbPYK inhibitor 10µM*, Sm TGR inh inconclusive and RE007 growth inh 12.1%.
For NS(=O)(=O)c1ccc(NC2=CC(c3ccc([N+](=O)[O-])cc3)N(c3ccc(S(N)(=O)=O)cc3)C2=O)cc1 (configuration not stated) the results were LmPK inh -3.9%, TbPYK inhibitor -0.8%, Sm TGR inh 17.8µM* and RE007 growth inh 15.7%.
For COc1ccc(-c2cc(CNC(=O)CCl)on2)cc1 the results were LmPK inh 0.1%, TbPYK inhibitor -10.0%, Sm TGR inh 35.5µM* and RE007 growth inh 20.0%.
For O=C(c1cc(-c2ccncc2)nc2ccccc12)N1CCCC(C(F)(F)F)C1 (configuration not stated) the results were TbPYK inhibitor 0.3% and RE007 growth inh -1.2%.
O=C(Cn1cc(SCc2c(F)cccc2Cl)c2ccccc21)N1CCCCCC1 was read as TbPYK inhibitor 3.1% and Sm TGR inh 7.3%.
CCOC(=O)C1CCCN(C2CC(=O)N(c3ccc(C(C)C)cc3)C2=O)C1 (configuration not stated) was read as LmPK inh 5.8%, TbPYK inhibitor 2.8%, Sm TGR inh inconclusive and RE007 growth inh 35.5µM*.
Screening Oc1c(/C=C/C=C/C=Nc2ccccc2)sc(=S)n1Cc1ccccc1 returned LmPK inh -18.9%, TbPYK inhibitor 1.0%, Sm TGR inh 11.2µM* and RE007 growth inh -1.2%.
Screening CCCS(=O)(=O)c1c(S(=O)(=O)CCC)c2c(N)cccn2c1C(=O)c1ccccc1 returned LmPK inh -0.7%, TbPYK inhibitor -14.0%, Sm TGR inh 50.1µM* and RE007 growth inh 11.9%.
`Fc1ccccc1/C=N/N1CCN(Cc2ccccc2Cl)CC1` gave LmPK inh 2.0%, TbPYK inhibitor -2.2%, Sm TGR inh 10.3% and RE007 growth inh -19.9%.
For CCOC(=O)/C=C/C(=O)OCC(=O)Nc1ccc([N+](=O)[O-])cc1 the results were LmPK inh 1.8%, TbPYK inhibitor -8.3%, Sm TGR inh 3.98µM* and RE007 growth inh -29.8%.
For COc1ccc(C(=O)N2CCOCC2c2cc(C(=O)NCc3ccccc3)no2)cc1 (configuration not stated) the results were TbPYK inhibitor 1.5% and RE007 growth inh -0.3%[18.4 µM].
For O=C(c1cccc(S(=O)(=O)N2CCOCC2)c1)N(Cc1ccco1)Cc1cccs1 the results were TbPYK inhibitor -11.1%, Sm TGR inh -9.2% and RE007 growth inh -0.9%.
`CC(=O)OCC1=C(C(=O)O)N2C(=O)[C@@H](NC(=O)Cc3ccccc3)[C@H]2SC1` gave TbPYK inhibitor -1.6% and RE007 growth inh -7.3%.
For C#CCOCCOCCOCCNc1nc(N2CCN(C(=O)CCCCCCCCCCNC(=O)Cn3cc(CCCCCN)nn3)CC2)nc(N2CCN(C(=O)CCCCCCCCCCNC(=O)[C@@H](CCC(=O)O)n3cc(CCCCCN)nn3)CC2)n1 the results were TbPYK inhibitor 11.7%, Sm TGR inh 50.1µM* and RE007 growth inh 13.3%.
CC1(C)OC(=O)C(=Cc2ccc(-c3ccc(S(N)(=O)=O)cc3)o2)C(=O)O1 was read as LmPK inh -0.8%, TbPYK inhibitor 22.4µM*, Sm TGR inh 2.4% and RE007 growth inh 8.7%.
For O=C(C1=NN[C@@H]2C(=O)N(c3cccc(F)c3)C(=O)[C@H]12)c1cnccn1 the results were LmPK inh 1.4%, TbPYK inhibitor 3.6%, Sm TGR inh 3.16µM* and RE007 growth inh 1.9%.
Screening CCC(C(=O)Nc1cc(C)ccc1C)n1c(=O)c(C(F)(F)F)nc2ccccc21 (configuration not stated) returned TbPYK inhibitor -1.7% and Sm TGR inh -5.4%.
OCCCc1ccc(O)c(O)c1 was read as LmPK inh 3.7%, TbPYK inhibitor -16.0%, Sm TGR inh 3.55µM* and RE007 growth inh -3.0%.
For COC(=O)C1=C(C)N(Cc2ccco2)C(=O)N[C@@H]1c1cccc(C(F)(F)F)c1 the results were LmPK inh 3.3% and Sm TGR inh 28.2µM*.
For COc1ccc(N2CCN(C(=O)Cn3c(-c4cccs4)cc4ccccc43)CC2)cc1 the results were TbPYK inhibitor 0.9% and Sm TGR inh 1.0%.
Cc1ccc(NC(=O)CN2C(=O)N/C(=C/c3cc(C)n(-c4cccc(C(=O)O)c4)c3C)C2=O)cc1 was read as LmPK inh 1.6%, TbPYK inhibitor -3.8%, Sm TGR inh 20µM* and RE007 growth inh -9.0%.
Screening Cc1nnc(NC(=O)c2ccc(-c3ccc(Cl)cc3)o2)s1 returned TbPYK inhibitor 3.7%, Sm TGR inh -4.7% and RE007 growth inh -29.0%.
COC(=O)C1=C(C(=O)OC)C(c2cc(Cl)ccc2O)c2sc(=O)[nH]c2S1 (configuration not stated) was read as LmPK inh 1.4%, TbPYK inhibitor -20.4%, Sm TGR inh 39.8µM* and RE007 growth inh -13.2%.
`CCOC(=O)C1=C(C)NC(C)=C(C(=O)OCC)C1c1ccccc1C=CC(=O)OC(C)(C)C` gave TbPYK inhibitor -11.0%.
